# Dicer inh – inhibitors of human Dicer processing of pre-microRNA; Q9UPY3; cat-ELCCA pre-miR-21 Dicer processing, chemiluminescence; active compounds read high; z-score at 25 µM; actives 6% (n = 47,000); in the data active = z-score above about 3, passing the limit was not always enough;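 also: plate controls were vehicle for no effect and no enzyme for full effect; higher signal means more uncleaved substrate so more Dicer inhibition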
# An asterisk follows results filed as active. The full list was thinned out, with hits kept by preference.
SMILES,Dicer inh
O=C(NCc1ccco1)c1cc2n(n1)C(C(F)(F)F)CC(c1ccc(Cl)cc1)N2 (configuration not stated),2.9
O=c1cc(Nc2ccc(OC(F)(F)F)cc2)c2ccccc2o1,3.2*
Oc1ccc(Cl)cc1C(c1c[nH]c2ccccc12)c1c[nH]c2ccccc12,4.3*
COC(=O)c1cnc(SCc2ccc(C(C)(C)C)cc2)nc1N,-0.11
COc1ccc(O)c(C2=NN3C(C2)c2cccc(OC)c2OC3c2cc(OC)ccc2OC)c1 (configuration not stated),2.9
Cc1onc(-c2c(Cl)cccc2Cl)c1C(=O)NNC(=O)Sc1ccccc1[N+](=O)[O-],-0.64
Cn1c(=O)c2c(ncn2CC(=O)NCc2ccc3c(c2)OCO3)n(C)c1=O,6.6*
C=CCn1c(-c2ccc(N)cc2)nc2ccccc21,1.5
CCOC(=O)c1c(NC(=O)c2ccco2)sc(CC)c1C,0.95
C=CCOC(=O)C1=C(C)NC2=C(C(=O)CCC2)C1c1ccc(CC)cc1 (configuration not stated),0.64
O=[N+]([O-])c1cccc(Cl)c1SCc1c(F)cccc1Cl,-0.4
O=C1c2ccccc2C(=O)N1CC1CN(CC(O)C(F)(F)F)CCO1 (configuration not stated),0.07
Cc1cccc(N2C(=O)C3C(C4=C(O)c5ccccc5C4=O)=NC(c4ccccn4)C3C2=O)c1 (configuration not stated),-0.74
Cc1cccn2cc(-c3cccc(S(=O)(=O)N4CC(C)CC(C)C4)c3)nc12 (configuration not stated),0.16
C/C(Nc1ccccc1C)=C1/CCOC1=O,4*
Cc1[nH]nc2c1C(c1cccc(Br)c1)C(C#N)=C(N)O2 (configuration not stated),-2.5
O=C(COC(=O)CN1C(=O)C(=O)c2ccccc21)NCc1ccco1,1.4
Clc1ccc(/C=N/Nc2nccc(-c3cccnc3)n2)c(Cl)c1,0.71
S=C(Nc1ccc2c(c1)OCCO2)Nc1ccccc1N1CCOCC1,-0.3
COc1ccc(C2C(C#N)=C3N=C(N)c4ccccc4N3C3=C2C(=O)CCC3)cc1 (configuration not stated),1.5
CCOC(=O)c1c(C)n(-c2ccc(N(C)C)cc2)c2ccc(OC)cc12,-4.8
O=C(Nc1ccc2[nH]ncc2c1)C1CCC1,-0.03
Cc1ccccc1-c1n[nH]c(=S)o1,-1.2
O=C(CSc1nnc2ccccn12)Nc1nc(-c2ccc(Cl)cc2)ns1,-2.9
c1ccc(-c2ccc(-c3ncc(-c4ccccc4)o3)cc2)cc1,0.52
SMILES,Dicer inh
CC1(C)SC(c2ccc(C3NC(C(=O)O)C(C)(C)S3)cc2)NC1C(=O)O (configuration not stated),-2.4
c1ccc(-c2nc(NCCCN3CCOCC3)c3ccccc3n2)cc1,2
O=C(Nc1cccc(O)c1)c1cc2n(n1)C(C(F)(F)F)CC(c1ccco1)N2 (configuration not stated),3.3*
O=C(NC1CCCC1)C1c2ccccc2Oc2ccccc21,4.3*
Cn1ncc2c(-n3ncc(C#N)c3N)ncnc21,0.99
CSc1sc(Br)c2c1/C(=N/OC(=O)c1ccccc1Cl)CC(C)(C)C2,-0.22
CCOC(=O)c1cnc(Nc2ccc(F)cc2)nc1C(F)(F)F,-0.57
CCOC(=O)Cc1nnc(NC(=O)Nc2ccccc2)s1,1.7
COC(=O)c1cccc([N+](=O)[O-])c1-c1c(C(=O)OC)cccc1[N+](=O)[O-],-0.32
CCc1c(OS(=O)(=O)c2ccc(Br)cc2)c2ccccc2n(C)c1=O,-0.78
CCCC1=NN(c2ccccc2)C(=O)C1,-6.7
CCN(CC)CC(=O)Nc1cc(C)nn1-c1ccccc1,1.6
CCOC(=O)c1ncn(Cc2ccccc2)c1N,3.4*
CCOC(=O)c1ccc(-n2cccc2)cc1,-0.67
CCc1c(C)c2c(C)nn(-c3ccc(Br)cc3)c2oc1=O,8.6
CCOC(=O)Oc1cc2oc(=O)sc2cc1Cl,-1.1
COc1ccc(S(=O)(=O)NCCCC(=O)O)cc1,3.1*
COC(=O)c1sccc1N/C=C(\C#N)S(=O)(=O)c1cccs1,19*
